The panel holds about 83,000 compounds, 20% with a hit somewhere; the sample as a whole holds those more often.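 Method: cells in 96-well plates; compound added at one concentration; 48 h incubation; percent growth measured; values under 10 scored active.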 A number with no mark means an inactive call. Calls of active or inactive are those of the source.

What all share (test): NCI-60 one-dose screen, 48 h (100 = growth as untreated, 0 = no growth, -100 = all killed)
For assay [1], the system named is NCI-H23 lung. Particulars: 10 µM unless noted.
The subject of assay [2] is NCI-H226 lung. The settings on record: 10 µM unless noted.
The test system of assay [3] is NCI-H322M lung. Particulars: 10 µM unless noted.
The test system of assay [4] is NCI-H460 lung. Particulars: 10 µM unless noted.
Assay [5] deals with HOP-92 NSCLC. The settings on record: 10 µM.
The subject of assay [6] is NCI-H522 lung. Particulars: 10 µM.
Assay [7] relates to A549/ATCC NSCLC. The settings on record: 10 µM unless noted.
Assay [8] concerns 786-0 renal. The settings on record: 10 µM unless noted.
For assay [9], the system named is COLO 205 colon. The settings on record: 10 µM unless noted.
In assay [10] the test system is DU-145 prostate. Particulars: 10 µM unless noted.
In assay [11] the test system is K-562 leukemia. The settings on record: 10 µM unless noted.
For assay [12], the system named is MALME-3M melanoma. The settings on record: 10 µM unless noted.
Assay [13] has as its system MDA-MB-231 breast. Particulars: 10 µM unless noted.
Assay [14] relates to RXF 393 renal. The settings on record: 10 µM unless noted.
Assay [15] relates to SF-268 CNS. The settings on record: 10 µM unless noted.
Assay [16] concerns SF-295 CNS. The settings on record: 10 µM unless noted.
Assay [17] deals with SF-539 CNS. The settings on record: 10 µM unless noted.
The subject of assay [18] is UACC-257 melanoma. Particulars: 10 µM unless noted.
In assay [19] the test system is M14 melanoma. The settings on record: 10 µM unless noted.

Consider `O=C(Cc1ccccc1[N+](=O)[O-])c1ccc2c(c1)OCO2`, for which the growth in assay [1] was 99.3%; in assay [2], 97.1%; in assay [3] it was 103%; in [4] it was 101%; in assay [5] it was 82%; in assay [6] it was 91.7%. In addition, the growth in assay [7] was 98.1%; in [8], 94.3%; in assay [9], 116%; in [10], 106%; in [11], 94.1%; in assay [12], 96.1%. In addition, the growth was 109% in [13]; 104% in [14]; 94.1% in assay [15]; 96.1% in assay [16]; 101% in assay [17]; 98.7% in assay [18]. Also, in assay [19], the growth is 103%.

Take `NC(=O)CC(NC(=O)COc1ccc(Cl)cc1Cl)C(=O)O` (centres undefined): the growth in assay [1] is 101%; in assay [2], 102%; in [3], 102%; in assay [4], 104%; in [5], 96.4%; in assay [6], 98%. The growth was 106% in [7]; 108% in assay [8]; 106% in assay [9]; 104% in [10]; 103% in assay [11]; 105% in assay [12]. In addition, the growth in assay [13] is 105%; in assay [14], 108%; in assay [15] it was 101%; in assay [16] it was 100%; in assay [17], 111%; in assay [18], 107%. The growth in assay [19] was 106%.

With `c1ccc(C(=NNc2nc3ccccc3o2)c2ccccn2)nc1`, the growth in [1] is 10.8%; in [2] it was -2.97% (active); in assay [3] it was 13.3%; in [4] it was 3.05% (active); in assay [5], 34.4%; in assay [6] it was 20.9%. Moreover, the growth in [7] was 6.29% (active); in assay [8], 6.88% (active); in assay [9] it was 18%; in assay [10], 20.3%; in assay [11], 10.9%; in [12], 19.5%. Further, the growth in assay [13] was 29.7%; in assay [14] it was 16.4%; in [15] it was 7.72% (active); in assay [16], 0.423% (active); in assay [17] it was 2.62% (active); in assay [18], -1.59% (active). Besides, the growth in assay [19] is -4.91% (active).

In the case of `N=C(N)N=Nc1ccc(NN=C(N)N)c2ccccc12`, the growth is 106% in [1]; 117% in [2]; 97% in assay [3]; 108% in assay [4]; 93.7% in assay [5]; 87.1% in assay [6]. Further, the growth in assay [7] is 97.8%; in [8] it was 95.3%; in [9], 111%; in assay [10], 113%; in [11], 103%; in [12], 146%. In addition, the growth in [13] was 101%; in assay [14], 142%; in assay [16], 106%; in [18], 105%; in assay [19], 75.9%.

For the origin of these results see PubChem BioAssay (NCI).
